Experimental data from PubChem BioAssay AID1117292 (Broad Institute, 2014).
Potency and affinity values are given separately. Records with an inconclusive call do not appear. Where a call stands in place of a potency, no number is given. Active and inactive are the calls of the source.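 Rule for the calls: active = compound whose fitted half-maximal dose for signal loss lies within twice the top dose in every replicate test; inconclusive = tests disagree, or flat partial signal loss or poor fit; inactive = every test inactive, flat, rising or too weak.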

Target: Endoplasmic reticulum aminopeptidase 1 (Homo sapiens) (UniProt Q9NZ08)
Test: ERAP1 enzyme inhibitors, dose response, biochemical, fluorescence plate reader, dry powder (AID 1117292)
Details: purified ERAP1, Leu-AMC fluorescence, 60 min; series mostly up to 50 µM

Endoplasmic reticulum aminopeptidase 1 (Homo sapiens), sequence (Q9NZ08 whole entry, looked up): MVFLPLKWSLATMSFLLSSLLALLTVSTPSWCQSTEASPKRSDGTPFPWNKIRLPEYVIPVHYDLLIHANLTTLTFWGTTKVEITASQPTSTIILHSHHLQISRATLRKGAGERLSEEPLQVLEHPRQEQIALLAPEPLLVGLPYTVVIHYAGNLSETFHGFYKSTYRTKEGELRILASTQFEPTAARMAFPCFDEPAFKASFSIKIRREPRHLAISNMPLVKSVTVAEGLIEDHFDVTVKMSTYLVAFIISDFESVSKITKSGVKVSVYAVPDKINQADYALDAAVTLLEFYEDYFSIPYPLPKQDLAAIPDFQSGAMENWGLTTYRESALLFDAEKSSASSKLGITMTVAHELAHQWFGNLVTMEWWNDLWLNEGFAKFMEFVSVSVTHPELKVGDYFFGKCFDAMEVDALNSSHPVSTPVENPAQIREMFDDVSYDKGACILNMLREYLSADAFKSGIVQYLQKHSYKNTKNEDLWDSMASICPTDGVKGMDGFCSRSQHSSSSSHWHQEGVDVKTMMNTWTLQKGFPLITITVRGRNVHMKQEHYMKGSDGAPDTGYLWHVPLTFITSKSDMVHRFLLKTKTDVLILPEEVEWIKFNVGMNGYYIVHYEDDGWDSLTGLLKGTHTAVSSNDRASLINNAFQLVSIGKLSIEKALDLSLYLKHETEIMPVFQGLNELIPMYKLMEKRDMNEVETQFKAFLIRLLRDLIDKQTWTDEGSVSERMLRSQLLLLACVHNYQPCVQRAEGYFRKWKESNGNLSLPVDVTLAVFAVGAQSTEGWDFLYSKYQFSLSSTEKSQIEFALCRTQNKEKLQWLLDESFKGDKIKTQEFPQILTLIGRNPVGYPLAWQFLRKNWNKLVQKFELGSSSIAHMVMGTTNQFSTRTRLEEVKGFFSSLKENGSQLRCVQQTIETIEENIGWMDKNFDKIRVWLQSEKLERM

SMILES | outcome
COc1ccc(S(=O)(=O)Nc2cc(C(F)(F)F)ccc2N2CCCCC2)cc1 | inactive
O=[N+]([O-])c1cccc(S(=O)(=O)Nc2cc(C(F)(F)F)ccc2N2CCCCC2)c1 | inactive
CC(=O)N1CCN(C(=O)[C@@H]2CCN2C(=O)Nc2ccc(C)cc2)CC1 | inactive
COc1ccc(C(=O)O)cc1S(=O)(=O)Nc1cc(C(F)(F)F)ccc1N1CCCCC1 | inactive
Cn1cnc(S(=O)(=O)Nc2cc(C(F)(F)F)ccc2N2CCCCC2)c1 | inactive
CC(=O)N1CCN(C(=O)C2(NC(=O)Nc3ccc(C(F)(F)F)cc3)CCCCC2)CC1 | inactive
COc1ccc(C(=O)O)cc1S(=O)(=O)Nc1cc(C(F)(F)F)ccc1N(C)C | inactive
COc1ccc(C(=O)Nc2cc(C(F)(F)F)ccc2N2CCOCC2)cc1S(=O)(=O)O | inactive
CC(=O)N1CCN(C(=O)C2(NC(=O)Nc3ccccc3F)CCCCC2)CC1 | inactive
CC(=O)N1CCN(C(=O)C2(NC(=O)Nc3ccccc3C(F)(F)F)CCCCC2)CC1 | inactive
CC(=O)N1CCN(C(=O)C2(NC(=O)Nc3ccc(F)cc3)CCCC2)CC1 | inactive
COc1ccc(C(=O)Nc2cc(C(F)(F)F)ccc2N2CCCC2)cc1S(=O)(=O)O | inactive
CC(=O)N1CCN(C(=O)C2(NC(=O)Nc3ccc(C(F)(F)F)cc3)CCCC2)CC1 | inactive
O=S(=O)(Nc1cc(C(F)(F)F)ccc1N1CCCCC1)c1ccc(Br)cc1 | inactive
O=S(=O)(Nc1cc(C(F)(F)F)ccc1N1CCCCC1)c1cc(Cl)cc(Cl)c1 | inactive
CC(=O)N1CCN(C(=O)C2(NC(=O)Nc3cccc(F)c3)CCCCC2)CC1 | inactive
O=S(=O)(Nc1cc(C(F)(F)F)ccc1N1CCCCC1)c1ccc(Cl)cc1 | inactive
O=C(Nc1cc(C(F)(F)F)ccc1N1CCCCC1)c1ccc(S(=O)(=O)O)cc1 | inactive
CC(=O)N1CCN(C(=O)C2(NC(=O)Nc3ccc(C(C)C)cc3)CCCC2)CC1 | inactive
COc1ccc(C(=O)Nc2cc(C)ccc2N2CCCCC2)cc1S(=O)(=O)O | inactive
O=S(=O)(Nc1cc(C(F)(F)F)ccc1N1CCCCC1)c1ccc(F)cc1 | inactive
COc1ccc(C(=O)Nc2cccc(C(F)(F)F)c2)cc1S(=O)(=O)O | inactive
